# Assay results reported in PubChem BioAssay AID1159580 (chemical genetic matrix, 2015).
# In all, about 5,500 compounds went through this assay and about 2,000 (36%) were called active. Not shown: some 18% with an inconclusive outcome. The list shows a part of the results. Values without a mark were called inactive. No stated cut-off is given here; in the data, active means normalized growth mostly below about 0.91 (no sharp cut-off); inconclusive means no clear call, values can overlap the other calls; inactive means mostly above about 0.92.
# Experiment: chemical genetic growth profiling, strain panel (AID 1159580);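 further: tested at 20 µM; growth read once vehicle control cultures reached saturation at 30 °C; 1 = growth at the plate median or of vehicle wells; lower values mean less growth of the strain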
# Conditions: S. cerevisiae deletion strains, growth OD
smiles,measurement,setting,value
CC(=O)c1ccc(O)c(CC=C(C)C)c1,normalized growth,"locus YAL021C, strain ccr4, hits give low values",1
same,normalized growth,"locus YAL026C, strain drs2, hits give low values",0.952
same,normalized growth,"locus YAL030W, strain snc1, hits give low values",0.972
same,normalized growth,"locus YBL061C, strain skt5, hits give low values",0.956
same,normalized growth,"locus YBR009C, strain hhf1, hits give low values",0.933
same,normalized growth,"locus YBR021W, strain FUR4, hits give low values",0.954
same,normalized growth,"locus YBR023C, strain chs3, hits give low values",0.964
same,normalized growth,"locus YBR171W, strain sec66, hits give low values",0.949
same,normalized growth,"locus YBR229C, strain ROT2, hits give low values",0.983
same,normalized growth,"locus YBR231C, strain swc5, hits give low values",0.929
same,normalized growth,"locus YBR279W, strain paf1, hits give low values",0.977
same,normalized growth,"locus YCL011C, strain gbp2, hits give low values",0.959
same,normalized growth,"locus YCL016C, strain dcc1, hits give low values",0.999
same,normalized growth,"locus YCL029C, strain bik1, hits give low values",0.967
same,normalized growth,"locus YCL061C, strain MRC1, hits give low values",0.965
same,normalized growth,"locus YCL069W, strain vba3, hits give low values",0.971
same,normalized growth,"locus YCR088W, strain abp1, hits give low values",0.968
same,normalized growth,"locus YDL005C, strain med2, hits give low values",0.952
same,normalized growth,"locus YDL035C, strain GPR1, hits give low values",0.956
same,normalized growth,"locus YDL040C, strain nat1, hits give low values",0.97
same,normalized growth,"locus YDL074C, strain BRE1, hits give low values",0.867
same,normalized growth,"locus YDL101C, strain DUN1, hits give low values",0.963
same,normalized growth,"locus YDL134C, strain PPH21, hits give low values",0.984
same,normalized growth,"locus YDL185W, strain tfp1, hits give low values",0.922
same,normalized growth,"locus YDL192W, strain arf1, hits give low values",0.942
same,normalized growth,"locus YDR001C, strain nth1, hits give low values",0.966
same,normalized growth,"locus YDR069C, strain doa4, hits give low values",0.951
same,normalized growth,"locus YDR101C, strain arx1, hits give low values",0.968
same,normalized growth,"locus YDR137W, strain rgp1, hits give low values",0.983
same,normalized growth,"locus YDR159W, strain sac3, hits give low values",0.896
same,normalized growth,"locus YDR162C, strain NBP2, hits give low values",0.963
same,normalized growth,"locus YDR195W, strain ref2",0.975
same,normalized growth,"locus YDR297W, strain sur2, hits give low values",0.933
same,normalized growth,"locus YDR318W, strain mcm21, hits give low values",0.958
same,normalized growth,"locus YDR334W, strain swr1, hits give low values",0.966
same,normalized growth,"locus YDR335W, strain msn5, hits give low values",0.994
same,normalized growth,"locus YDR388W, hits give low values",0.967
same,normalized growth,"locus YDR392W, strain spt3, hits give low values",0.929
same,normalized growth,"locus YDR502C, strain sam2, hits give low values",0.938
same,normalized growth,"locus YEL003W, strain gim4, hits give low values",0.928
same,normalized growth,"locus YEL037C, strain rad23, hits give low values",0.964
same,normalized growth,"locus YEL061C, strain CIN8 (second series), hits give low values",0.965
same,normalized growth,"locus YEL061C, strain CIN8, hits give low values",0.982
same,normalized growth,"locus YER015W, strain faa2, hits give low values",0.971
same,normalized growth,"locus YER016W, strain bim1, hits give low values",0.975
same,normalized growth,"locus YER110C, hits give low values",0.965
same,normalized growth,"locus YER111C, strain swi4, hits give low values",0.974
same,normalized growth,"locus YER155C, strain BEM2 (second series), hits give low values",0.958
same,normalized growth,"locus YER155C, strain BEM2, hits give low values",0.986
same,normalized growth,"locus YER167W, strain BCK2, hits give low values",0.904
same,normalized growth,"locus YFR010W, strain ubp6, hits give low values",0.952
same,normalized growth,"locus YGL078C, strain dbp3, hits give low values",0.961
same,normalized growth,"locus YGL086W, strain mad1, hits give low values",0.972
same,normalized growth,"locus YGL167C, strain pmr1, hits give low values",0.962
same,normalized growth,"locus YGL173C, strain kem1, hits give low values",0.949
same,normalized growth,"locus YGL227W, strain vid30, hits give low values",0.961
same,normalized growth,"locus YGL240W, strain doc1, hits give low values",0.894
same,normalized growth,"locus YGL248W, strain PDE1, hits give low values",0.961
same,normalized growth,"locus YGL253W, strain hxk2, hits give low values",0.884 (active)
same,normalized growth,"locus YGR078C, strain PAC10, hits give low values",0.936
same,normalized growth,"locus YGR135W, strain pre9, hits give low values",0.934
same,normalized growth,"locus YGR229C, strain SMI1, hits give low values",0.84
same,normalized growth,"locus YGR252W, strain gcn5, hits give low values",0.749 (active)
same,normalized growth,"locus YHR013C, strain ard1, hits give low values",0.991
same,normalized growth,"locus YHR027C, strain rpn1, hits give low values",0.971
same,normalized growth,"locus YHR030C, strain SLT2, hits give low values",0.976
same,normalized growth,"locus YHR079C, strain IRE1 (second series), hits give low values",0.959
same,normalized growth,"locus YHR094C, strain hxt1, hits give low values",0.967
same,normalized growth,"locus YHR129C, strain ARP1, hits give low values",0.967
same,normalized growth,"locus YHR142W, strain chs7, hits give low values",0.926
same,normalized growth,"locus YHR200W, strain rpn10, hits give low values",0.971
same,normalized growth,"locus YIL066C, strain RNR3, hits give low values",0.945
same,normalized growth,"locus YIL073C, strain SPO22, hits give low values",0.955
same,normalized growth,"locus YIR030C, strain dcg1, hits give low values",0.965
same,normalized growth,"locus YJL092W, strain hpr5, hits give low values",0.97
same,normalized growth,"locus YJL095W, strain BCK1 (second series), hits give low values",0.964
same,normalized growth,"locus YJL095W, strain BCK1, hits give low values",0.956
same,normalized growth,"locus YJL115W, strain asf1, hits give low values",0.975
same,normalized growth,"locus YJL129C, strain trk1, hits give low values",0.946
same,normalized growth,"locus YJL134W, strain LCB3, hits give low values",0.974
same,normalized growth,"locus YJL154C, strain vps35, hits give low values",0.966
same,normalized growth,"locus YJL164C, strain tpk1, hits give low values",0.973
same,normalized growth,"locus YJL166W, strain qcr8, hits give low values",0.936
same,normalized growth,"locus YJL168C, strain set2, hits give low values",0.99
same,normalized growth,"locus YJL187C, strain SWE1 (second series), hits give low values",0.953
same,normalized growth,"locus YJL187C, strain SWE1, hits give low values",0.961
same,normalized growth,"locus YJR043C, strain POL32, hits give low values",0.876
same,normalized growth,"locus YJR075W, strain HOC1, hits give low values",0.947
same,normalized growth,"locus YKL009W, strain mrt4, hits give low values",0.939
same,normalized growth,"locus YKL068W, hits give low values",0.957
same,normalized growth,"locus YKL085W, strain MDH1 (second series), hits give low values",0.951
same,normalized growth,"locus YKL085W, strain MDH1, hits give low values",0.951
same,normalized growth,"locus YKL160W, strain elf1, hits give low values",0.982
same,normalized growth,"locus YKR001C, strain vps1, hits give low values",0.808 (active)
same,normalized growth,"locus YKR026C, strain gcn3, hits give low values",0.962
same,normalized growth,"locus YKR091W, strain srl3, hits give low values",0.969
same,normalized growth,"locus YLL001W, strain dnm1, hits give low values",0.945
same,normalized growth,"locus YLL026W, hits give low values",0.973
same,normalized growth,"locus YLL041C, strain sdh2, hits give low values",0.965
same,normalized growth,"locus YLR027C, strain aat2, hits give low values",0.951
same,normalized growth,"locus YLR039C, strain RIC1, hits give low values",0.688
same,normalized growth,"locus YLR058C, strain SHM2, hits give low values",0.977
same,normalized growth,"locus YLR102C, strain apc9, hits give low values",0.969
same,normalized growth,"locus YLR221C, strain rsa3, hits give low values",0.905 (active)
same,normalized growth,"locus YLR258W, strain gsy2, hits give low values",0.963
same,normalized growth,"locus YLR262C, strain YPT6 (second series), hits give low values",0.968
same,normalized growth,"locus YLR262C, strain YPT6, hits give low values",0.801
same,normalized growth,"locus YLR268W, strain sec22, hits give low values",0.959
same,normalized growth,"locus YLR320W, strain mms22, hits give low values",0.933
same,normalized growth,"locus YLR330W, strain CHS5, hits give low values",0.974
same,normalized growth,"locus YLR342W, strain FKS1 (second series), hits give low values",0.95
same,normalized growth,"locus YLR342W, strain FKS1, hits give low values",0.963
same,normalized growth,"locus YLR357W, strain rsc2, hits give low values",0.967
same,normalized growth,"locus YLR370C, strain arc18, hits give low values",0.965
same,normalized growth,"locus YLR371W, strain rom2, hits give low values",0.978
same,normalized growth,"locus YLR384C, strain iki3, hits give low values",0.961
same,normalized growth,"locus YLR418C, strain cdc73, hits give low values",0.872
same,normalized growth,"locus YML016C, strain PPZ1, hits give low values",0.982
same,normalized growth,"locus YML032C, strain rad52, hits give low values",0.967
same,normalized growth,"locus YML120C, strain ndi1, hits give low values",0.966
same,normalized growth,"locus YML124C, strain tub3, hits give low values",0.96
same,normalized growth,"locus YMR058W, strain fet3, hits give low values",0.963
same,normalized growth,"locus YMR078C, strain ctf18, hits give low values",0.951
same,normalized growth,"locus YMR125W, strain sto1, hits give low values",1
same,normalized growth,"locus YMR129W, hits give low values",0.969
same,normalized growth,"locus YMR205C, strain PFK2, hits give low values",0.981
same,normalized growth,"locus YMR223W, strain ubp8, hits give low values",0.932
same,normalized growth,"locus YMR231W, strain pep5, hits give low values",0.972
same,normalized growth,"locus YMR263W, strain SAP30, hits give low values",0.949
same,normalized growth,"locus YMR307W, strain GAS1, hits give low values",0.923
same,normalized growth,"locus YNL067W, strain RPL9B, hits give low values",0.953
same,normalized growth,"locus YNL071W, strain lat1, hits give low values",0.957
same,normalized growth,"locus YNL153C, strain GIM3, hits give low values",0.969
same,normalized growth,"locus YNL209W, strain ssb2, hits give low values",0.997
same,normalized growth,"locus YNL233W, strain BNI4, hits give low values",0.929
same,normalized growth,"locus YNL248C, strain rpa49, hits give low values",0.871 (active)
same,normalized growth,"locus YNL250W, strain rad50, hits give low values",0.967
same,normalized growth,"locus YNL271C, strain bni1, hits give low values",0.957
same,normalized growth,"locus YNL298W, strain CLA4, hits give low values",0.977
same,normalized growth,"locus YNL307C, strain MCK1, hits give low values",0.952
same,normalized growth,"locus YNL322C, strain KRE1 (second series), hits give low values",0.959
same,normalized growth,"locus YNR049C, strain mso1, hits give low values",0.968
same,normalized growth,"locus YNR052C, strain pop2, hits give low values",0.983
same,normalized growth,"locus YOL006C, strain TOP1, hits give low values",0.587
same,normalized growth,"locus YOL012C, strain htz1",1.06
same,normalized growth,"locus YOL147C, strain pex11, hits give low values",0.977
same,normalized growth,"locus YOR001W, strain rrp6, hits give low values",0.922
same,normalized growth,"locus YOR061W, strain CKA2, hits give low values",0.989
same,normalized growth,"locus YOR069W, strain VPS5, hits give low values",0.981
same,normalized growth,"locus YOR070C, strain gyp1, hits give low values",0.979
same,normalized growth,"locus YOR080W, strain dia2, hits give low values",0.951
same,normalized growth,"locus YOR083W, strain WHI5, hits give low values",0.979
same,normalized growth,"locus YOR106W, strain vam3, hits give low values",0.938
same,normalized growth,"locus YOR136W, strain idh2, hits give low values",0.972
same,normalized growth,"locus YOR144C, strain elg1, hits give low values",0.979
same,normalized growth,"locus YOR184W, strain ser1, hits give low values",0.96
same,normalized growth,"locus YOR265W, strain rbl2, hits give low values",0.964
same,normalized growth,"locus YOR270C, strain vph1, hits give low values",0.737 (active)
same,normalized growth,"locus YOR290C, strain snf2, hits give low values",0.976
same,normalized growth,"locus YOR316C, strain cot1, hits give low values",0.969
same,normalized growth,"locus YPL051W, strain arl3, hits give low values",0.916
same,normalized growth,"locus YPL078C, strain atp4, hits give low values",0.959
same,normalized growth,"locus YPL106C, strain sse1, hits give low values",0.969
same,normalized growth,"locus YPL240C, strain hsp82, hits give low values",0.979
same,normalized growth,"locus YPR119W, strain clb2, hits give low values",0.961
same,normalized growth,"locus YPR141C, strain kar3, hits give low values",0.964
same,normalized growth,"locus YPR163C, strain tif3, hits give low values",0.948
same,normalized growth,"locus YPR167C, strain met16, hits give low values",0.969
same,normalized growth,"strain wtn01, hits give low values",0.957
